Test results published in PubChem BioAssay (EPA / NIEHS).
Active and inactive are the calls of the source. How the source made its calls: active means hit-call score of the fitted dose curve at least 0.9, where 1 is the maximum; inactive means score below 0.9.

What was measured:
[1] = read-out: TIMP metallopeptidase inhibitor 2 (TIMP2), TIMP2 (gene 7077); assay: BSK_KF3CT_TIMP2: BioMAP Diversity Plus: KF3CT Assay for TIMP metallopeptidase inhibitor 2 (TIMP2) Biomarker Activity (AID 2283071); conditions: primary human keratinocytes with fibroblasts; actives raise or lower the signal
Outline: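 Keratinocyte–fibroblast co-culture, 24 h exposure; TIMP-2 ELISA, DMSO-normalised bidirectional fit. Parallel SRB (0.1%, TCA-fixed, 560 nm) total-protein staining gauges cytotoxicity.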

[2] = read-out: Transforming growth factor beta 1 (TGFb1), TGFB1 (gene 7040); assay: BSK_KF3CT_TGFb1: BioMAP Diversity Plus: KF3CT Assay for Transforming growth factor beta 1 (TGFb1) Biomarker Activity (AID 2283072); conditions: primary human keratinocytes with fibroblasts; actives raise or lower the signal
Outline: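 Signal changes in either direction, relative to DMSO, define activity here. TGF-b1 is read by ELISA from a human keratinocyte-fibroblast co-culture 24 h post-dose.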

[3] = read-out: C-C motif chemokine 2 (Homo sapiens) (UniProt P13500); assay: BSK_KF3CT_MCP1: BioMAP Diversity Plus: KF3CT Assay for Monocyte Chemoattractant Protein 1 (MCP1/CCL2) Biomarker Activity (AID 2283073); conditions: primary human keratinocytes with fibroblasts; actives raise or lower the signal
Outline: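 ELISA readout of MCP-1 after 24 h chemical dosing of a human skin primary co-culture of keratinocytes and foreskin fibroblasts. Activity was fitted in both directions against DMSO.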

[4] = read-out: Matrix Metallopeptidase 9 (MMP9), MMP9 (gene 4318); assay: BSK_KF3CT_MMP9: BioMAP Diversity Plus: KF3CT Assay for Matrix Metallopeptidase 9 (MMP9) Biomarker Activity (AID 2283074); conditions: primary human keratinocytes with fibroblasts; actives raise or lower the signal
Outline: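 Human keratinocyte/foreskin fibroblast co-culture; compound added; 24 h; MMP-9 by ELISA; bidirectional fit vs DMSO baseline.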

CD40, CD40 (gene 958) [5] = assay: BSK_LPS_CD40: BioMAP Diversity Plus: LPS Assay for CD40 Biomarker Activity (AID 2283076); conditions: primary human HUVEC with PBMC; actives raise or lower the signal
Outline: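 Cells were dosed, incubated 24 h, then assayed for CD40 by ELISA. Gain or loss of signal was analysed relative to DMSO controls. The culture paired human umbilical vein endothelium with peripheral blood mononuclear cells.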

[6] = read-out: E-selectin (Homo sapiens) (UniProt P16581); assay: BSK_LPS_Eselectin: BioMAP Diversity Plus: LPS Assay for Eselectin Biomarker Activity (AID 2283077); conditions: primary human HUVEC with PBMC; actives raise or lower the signal
Outline: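 Primary human vascular co-culture (endothelium plus PBMC) was dosed with chemical, then E-selectin quantified by ELISA at 24 h. Endpoint values derive from bidirectional curve fitting relative to DMSO.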

[7] = read-out: Interleukin-8 (IL8), CXCL8 (gene 3576); assay: BSK_LPS_IL8: BioMAP Diversity Plus: LPS Assay for Interleukin-8 (IL8) Biomarker Activity (AID 2283078); conditions: primary human HUVEC with PBMC; actives raise or lower the signal
Outline: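 Readout is IL-8 by ELISA, taken 24 h after compounds were added to LPS-stimulated endothelial/PBMC co-cultures. Both increases and decreases relative to DMSO control were scored through bidirectional fitting.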

[8] = BSK_LPS_SRB: Viability Assessment in the BioMAP Diversity Plus: LPS Assay (AID 2283079); conditions: primary human HUVEC with PBMC;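 further: total protein by sulforhodamine B absorbance as a cytotoxicity measure; measured one day after compound addition; fitted in both directions against DMSO so loss or gain of signal counts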
Outline: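 Readout is SRB absorbance at 560 nm (0.1% stain, TCA-fixed parallel cultures) as a total-protein cytotoxicity measure. Cells: primary human umbilical vein endothelium plus peripheral blood mononuclear cells, 24 h after chemical exposure; DMSO served as baseline.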

[9] = read-out: Interleukin-1 alpha (IL1a), IL1A (gene 3552); assay: BSK_LPS_IL1a: BioMAP Diversity Plus: LPS Assay for Interleukin-1 alpha (IL1a) Biomarker Activity (AID 2283080); conditions: primary human HUVEC with PBMC; actives raise or lower the signal
Outline: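 ELISA read-out of IL-1 alpha from a human primary vascular co-culture (endothelium plus PBMC) under LPS, sampled 24 hours post-dosing. Activity was fitted in both directions relative to DMSO controls.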

[10] = read-out: Monocyte Chemoattractant Protein-1 (MCP1), CCL2 (gene 6347); assay: BSK_LPS_MCP1: BioMAP Diversity Plus: LPS Assay for Monocyte Chemoattractant Protein-1 (MCP1) Biomarker Activity (AID 2283081); conditions: primary human HUVEC with PBMC; actives raise or lower the signal
Outline: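 Human endothelial–PBMC co-cultures were dosed with chemical, then LPS-driven MCP-1 levels were quantified by ELISA at 24 h. Activity in either direction was fitted versus DMSO negative control.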

[11] = read-out: Macrophage colony-stimulating factor (MCSF), CSF1 (gene 1435); assay: BSK_LPS_MCSF: BioMAP Diversity Plus: LPS Assay for Macrophage colony-stimulating factor (MCSF) Biomarker Activity (AID 2283083); conditions: primary human HUVEC with PBMC; actives raise or lower the signal
Outline: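 ELISA readout of M-CSF after 24 h compound exposure in a human endothelial/PBMC co-culture. Activity, in either direction, is fitted relative to DMSO vehicle.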

[12] = read-out: Tissue Factor, F3 (gene 2152); assay: BSK_LPS_TissueFactor: BioMAP Diversity Plus: LPS Assay for Tissue Factor Biomarker Activity (AID 2283084); conditions: primary human HUVEC with PBMC; actives raise or lower the signal
Outline: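 ELISA signal for cell-surface Tissue Factor (CD142) was read 24 h after compound dosing of an LPS-stimulated human endothelial–PBMC primary co-culture. Gain or loss of signal was scored relative to DMSO.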

[13] = read-out: Tumor necrosis factor (Homo sapiens) (UniProt P01375); assay: BSK_LPS_TNFa: BioMAP Diversity Plus: LPS Assay for Tumour Necrosis Factor alpha (TNFa) Biomarker Activity (AID 2283085); conditions: primary human HUVEC with PBMC; actives raise or lower the signal
Outline: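 Primary human vascular co-culture of HUVEC and PBMC; TNFa ELISA 24 h after treatment, analysed as increase or decrease relative to DMSO control.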

[14] = read-out: Vascular cell adhesion molecule 1 (VCAM1), VCAM1 (gene 7412); assay: BSK_LPS_VCAM1: BioMAP Diversity Plus: LPS Assay for Vascular cell adhesion molecule 1 (VCAM1) Biomarker Activity (AID 2283086); conditions: primary human HUVEC with PBMC; actives raise or lower the signal
Outline: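 Primary human vascular co-culture (umbilical vein endothelium plus PBMC) stimulated with LPS received chemical; 24 h later VCAM-1 was read by ELISA. Overt cytotoxicity was assessed by sulforhodamine B staining of parallel cultures at the same time point.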

CD38, CD38 (gene 952) = assay: BSK_SAg_CD38: BioMAP Diversity Plus: SAg Assay for CD38 Biomarker Activity (AID 2283087); conditions: primary human HUVEC with PBMC; actives raise or lower the signal
Outline: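 Fluorescence ELISA of cell-surface CD38 served as the read-out, with either increase or decrease fitted against DMSO controls. Cells were a human umbilical vein endothelium plus PBMC co-culture under SEB/TSST-1 stimulation, measured 24 h after dosing.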

CD40, CD40 (gene 958) [15] = assay: BSK_SAg_CD40: BioMAP Diversity Plus: SAg Assay for CD40 Biomarker Activity (AID 2283088); conditions: primary human HUVEC with PBMC; actives raise or lower the signal
Outline: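 Compounds were dosed onto a human primary endothelial–PBMC co-culture, and after 24 h CD40 was quantified by ELISA using a fluorescence signal. Activity in either direction was fitted relative to DMSO.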

CD69, CD69 (gene 969) = assay: BSK_SAg_CD69: BioMAP Diversity Plus: SAg Assay for CD69 Biomarker Activity (AID 2283089); conditions: primary human HUVEC with PBMC; actives raise or lower the signal;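 on AC50: cell surface CD69 protein quantified by ELISA with fluorescence detection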
Outline: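 HUVEC co-cultured with PBMC were dosed with chemical, and CD69 was measured by ELISA with fluorescence read-out 24 h later. Bidirectional curve fitting used DMSO as negative control and activity baseline.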

[16] = read-out: Monocyte Chemoattractant Protein-1 (MCP1), CCL2 (gene 6347); assay: BSK_SAg_MCP1: BioMAP Diversity Plus: SAg Assay for Monocyte Chemoattractant Protein-1 (MCP1) Biomarker Activity (AID 2283090); conditions: primary human HUVEC with PBMC; actives raise or lower the signal
Outline: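 MCP-1 levels in the endothelial–PBMC SAg co-culture were quantified by ELISA at 24 h post-dosing; both increases and decreases versus DMSO scored. Cytotoxicity monitored by SRB total protein in parallel cultures.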

[17] = BSK_LPS_PGE2: BioMAP Diversity Plus: LPS Assay for Prostaglandin E2 (PGE2) Biomarker Activity (AID 2283082); conditions: primary human HUVEC with PBMC; actives raise or lower the signal;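 on AC50: secreted prostaglandin E2 measured by ELISA in LPS-stimulated co-culture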
Outline: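 Endpoint derived from bidirectional curve fitting versus DMSO of ELISA-measured PGE2 in LPS-stimulated human primary vascular co-culture (HUVEC with PBMC) harvested at 24 h.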

[18] = read-out: urokinase plasminogen activator (uPA), PLAU (gene 5328); assay: BSK_KF3CT_uPA: BioMAP Diversity Plus: KF3CT Assay for urokinase plasminogen activator (uPA) Biomarker Activity (AID 2283075); conditions: primary human keratinocytes with fibroblasts; actives raise or lower the signal
Outline: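 ELISA readout of uPA, analyzed for signal gain or loss relative to DMSO, from a human primary keratinocyte–foreskin fibroblast co-culture measured 24 h after chemical treatment.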

E-selectin (Homo sapiens), sequence (P16581 whole entry, looked up): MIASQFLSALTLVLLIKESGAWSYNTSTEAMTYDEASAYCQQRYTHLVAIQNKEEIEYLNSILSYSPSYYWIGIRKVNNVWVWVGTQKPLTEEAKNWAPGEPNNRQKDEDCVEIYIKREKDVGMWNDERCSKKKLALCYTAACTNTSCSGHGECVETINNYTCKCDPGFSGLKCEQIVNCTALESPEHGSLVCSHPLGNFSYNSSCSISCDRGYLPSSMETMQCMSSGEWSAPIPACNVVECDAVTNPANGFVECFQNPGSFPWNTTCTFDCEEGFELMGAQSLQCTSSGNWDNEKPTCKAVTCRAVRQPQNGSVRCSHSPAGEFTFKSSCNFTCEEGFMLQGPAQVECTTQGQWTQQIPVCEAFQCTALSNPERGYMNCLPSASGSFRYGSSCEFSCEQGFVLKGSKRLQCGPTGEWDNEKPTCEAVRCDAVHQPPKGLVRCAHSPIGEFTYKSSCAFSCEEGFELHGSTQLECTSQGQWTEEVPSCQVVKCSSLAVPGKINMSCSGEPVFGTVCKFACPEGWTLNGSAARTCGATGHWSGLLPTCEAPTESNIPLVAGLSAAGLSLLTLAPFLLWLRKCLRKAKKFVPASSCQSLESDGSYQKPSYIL
Tumor necrosis factor (Homo sapiens), sequence (P01375 whole entry, looked up): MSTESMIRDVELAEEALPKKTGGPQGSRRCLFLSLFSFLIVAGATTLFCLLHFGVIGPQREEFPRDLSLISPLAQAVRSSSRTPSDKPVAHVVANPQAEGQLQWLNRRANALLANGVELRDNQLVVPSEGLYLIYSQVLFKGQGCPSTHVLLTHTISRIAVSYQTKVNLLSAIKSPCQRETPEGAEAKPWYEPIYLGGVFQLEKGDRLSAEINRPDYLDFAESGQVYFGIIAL

## c1ccc(NNc2ccccc2)cc1
[1]
  outcome: inactive
[2]
  outcome: inactive
[3]
  outcome: inactive
[4]
  outcome: inactive
CD40, CD40 (gene 958) [5]
  outcome: inactive
[6]
  outcome: inactive
[7]
  outcome: inactive
[8]
  outcome: inactive
[9]
  outcome: inactive
[10]
  outcome: inactive
[11]
  outcome: inactive
[12]
  outcome: inactive
[13]
  outcome: inactive
[14]
  outcome: inactive
CD38, CD38 (gene 952)
  outcome: inactive
CD40, CD40 (gene 958) [15]
  outcome: inactive
CD69, CD69 (gene 969)
  outcome: inactive
[16]
  outcome: inactive

## CCCCC(CC)COC(=O)c1ccc(C(=O)OCC(CC)CCCC)c(C(=O)OCC(CC)CCCC)c1 (stereo not drawn)
[1]
  outcome: inactive
[2]
  outcome: inactive
[3]
  outcome: inactive
[4]
  outcome: inactive
CD40, CD40 (gene 958) [5]
  outcome: inactive
[6]
  outcome: inactive
[7]
  outcome: inactive
[8]
  outcome: inactive
[9]
  outcome: inactive
[10]
  outcome: inactive
[17]
  outcome: inactive
[11]
  outcome: inactive
[12]
  outcome: inactive
[13]
  outcome: inactive
[14]
  outcome: inactive
CD38, CD38 (gene 952)
  outcome: inactive
CD40, CD40 (gene 958) [15]
  outcome: inactive
CD69, CD69 (gene 969)
  outcome: inactive
[16]
  outcome: inactive

## N#CC(Br)(Br)C(N)=O
[1]
  outcome: inactive
[2]
  outcome: inactive
[3]
  outcome: inactive
[4]
  outcome: inactive
CD40, CD40 (gene 958) [5]
  outcome: inactive
[6]
  outcome: inactive
[7]
  outcome: inactive
[8]
  outcome: inactive
[9]
  outcome: inactive
[10]
  outcome: inactive
[17]
  outcome: inactive
[11]
  outcome: inactive
[12]
  outcome: inactive
[13]
  outcome: inactive
[14]
  outcome: inactive
CD40, CD40 (gene 958) [15]
  outcome: inactive
CD69, CD69 (gene 969)
  outcome: inactive
[16]
  outcome: inactive

## CCCCCOC(=O)c1ccccc1C(=O)OCCCCC
[1]
  outcome: inactive
[2]
  outcome: inactive
[3]
  outcome: inactive
[4]
  outcome: inactive
[18]
  outcome: inactive
CD40, CD40 (gene 958) [5]
  AC50: 20 µM (active)
[6]
  AC50: 31.7 µM (active)
[7]
  AC50: 20 µM (active)
[9]
  outcome: inactive
[10]
  outcome: inactive
[11]
  AC50: 26.5 µM (active)
[12]
  outcome: inactive
[13]
  AC50: 20 µM (active)
[14]
  AC50: 20 µM (active)
CD38, CD38 (gene 952)
  AC50: 31.6 µM (active)
CD40, CD40 (gene 958) [15]
  AC50: 24.8 µM (active)
CD69, CD69 (gene 969)
  AC50: 20 µM (active)
[16]
  outcome: inactive

## CC(C)COC(=O)c1ccccc1C(=O)OCC(C)C
[1]
  outcome: inactive
[2]
  outcome: inactive
[3]
  outcome: inactive
[4]
  outcome: inactive
CD40, CD40 (gene 958) [5]
  outcome: inactive
[6]
  outcome: inactive
[7]
  outcome: inactive
[8]
  outcome: inactive
[9]
  outcome: inactive
[10]
  outcome: inactive
[17]
  AC50: 9.78 µM (active)
[11]
  outcome: inactive
[12]
  outcome: inactive
[13]
  outcome: inactive
[14]
  AC50: 20 µM (active)
CD40, CD40 (gene 958) [15]
  outcome: inactive
CD69, CD69 (gene 969)
  AC50: 20 µM (active)
[16]
  outcome: inactive

## CCN(CC)N=O
[1]
  outcome: inactive
[2]
  outcome: inactive
[3]
  outcome: inactive
[4]
  outcome: inactive
[18]
  outcome: inactive
CD40, CD40 (gene 958) [5]
  outcome: inactive
[6]
  outcome: inactive
[7]
  outcome: inactive
[8]
  outcome: inactive
[10]
  outcome: inactive
[17]
  outcome: inactive
[11]
  outcome: inactive
[12]
  outcome: inactive
[13]
  outcome: inactive
[14]
  outcome: inactive
CD40, CD40 (gene 958) [15]
  outcome: inactive
CD69, CD69 (gene 969)
  outcome: inactive
[16]
  outcome: inactive

## Cn1cc(-c2ccccc2)c(=O)c(-c2cccc(C(F)(F)F)c2)c1
[1]
  outcome: inactive
[2]
  outcome: inactive
[3]
  outcome: inactive
[4]
  outcome: inactive
CD40, CD40 (gene 958) [5]
  outcome: inactive
[6]
  outcome: inactive
[7]
  outcome: inactive
[8]
  outcome: inactive
[9]
  outcome: inactive
[10]
  outcome: inactive
[17]
  AC50: 2.7 µM (active)
[11]
  outcome: inactive
[12]
  outcome: inactive
[13]
  outcome: inactive
[14]
  outcome: inactive
CD38, CD38 (gene 952)
  outcome: inactive
CD40, CD40 (gene 958) [15]
  outcome: inactive
CD69, CD69 (gene 969)
  outcome: inactive
[16]
  outcome: inactive
